Reference: PubChem BioAssay (NCATS)
Inconclusive results are not listed. Calls of active or inactive are those of the source. Unless noted, calls come from the whole dose curve.

How the values were obtained:
[1] = qHTS for Inhibitors of the Functional Ribonucleoprotein Complex (vRNP) of Lassa (LASV) Arenavirus: LASV Primary Screen - GLuc reporter signal (AID 1347082; calls by dose curve; tested in HEK293 reporter line; note: nearly all actives have a fitted effect of over 60% in size)
[2] = qHTS for Inhibitors of the Functional Ribonucleoprotein Complex (vRNP) of Lassa (LASV) Arenavirus: Viability assay - alamar blue signal for LASV Primary Screen (AID 1347083; calls by dose curve; tested in HEK293 reporter line; note: nearly all actives have a fitted effect of over 80% in size)
[3] = qHTS for Inhibitors of the Functional Ribonucleoprotein Complex (vRNP) of Lymphocytic Choriomeningitis Arenaviruses (LCMV): Viability assay - alamar blue signal for LCMV Primary Screen (AID 1347085; calls by dose curve; tested in HEK293 reporter line; note: nearly all actives have a fitted effect of over 80% in size)
[4] = target: Nucleoprotein (Lymphocytic choriomeningitis virus (strain Armstrong)) (UniProt P09992); assay: qHTS for Inhibitors of the Functional Ribonucleoprotein Complex (vRNP) of Lymphocytic Choriomeningitis Arenaviruses (LCMV): LCMV Primary Screen - GLuc reporter signal (AID 1347086); note: nearly all actives have a fitted effect of over 70% in size
% is set by controls: 0 for no effect and ±100 for the full control effect.
Note: series mostly up to about 57 µM.

Nucleoprotein (Lymphocytic choriomeningitis virus (strain Armstrong)), sequence (P09992 whole entry, looked up): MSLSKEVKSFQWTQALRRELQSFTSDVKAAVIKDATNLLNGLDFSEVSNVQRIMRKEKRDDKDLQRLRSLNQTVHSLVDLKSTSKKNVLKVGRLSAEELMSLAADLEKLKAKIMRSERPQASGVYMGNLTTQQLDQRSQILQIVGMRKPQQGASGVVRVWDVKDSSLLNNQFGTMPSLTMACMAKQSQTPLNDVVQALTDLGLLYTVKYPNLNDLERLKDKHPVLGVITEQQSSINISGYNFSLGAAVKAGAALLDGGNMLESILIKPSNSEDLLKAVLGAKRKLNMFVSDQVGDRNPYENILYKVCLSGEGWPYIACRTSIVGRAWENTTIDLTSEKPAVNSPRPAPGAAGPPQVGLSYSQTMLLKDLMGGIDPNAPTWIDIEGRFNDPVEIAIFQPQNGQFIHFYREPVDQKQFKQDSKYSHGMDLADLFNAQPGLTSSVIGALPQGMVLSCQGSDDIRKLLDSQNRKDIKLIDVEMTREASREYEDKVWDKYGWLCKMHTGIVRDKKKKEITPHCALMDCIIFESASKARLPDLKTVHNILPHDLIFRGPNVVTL

COc1ccc(C(=O)/C=C/c2ccc(O)cc2)c(O)c1C/C=C(\C)CCC=C(C)C
inactive: Potency [1] | Potency [2] | Potency [3] | Potency [4]

CCc1nccc2c1[nH]c1ccccc12
inactive: Potency [1] | Potency [2] | Potency [3] | Potency [4]

CC(C)=CCc1c(O)cc2c(c1O)C(=O)CC(c1ccccc1)O2 (stereo not given)
inactive: Potency [1] | Potency [2] | Potency [3] | Potency [4]

CC(=O)O
inactive: Potency [1] | Potency [2] | Potency [3] | Potency [4]

C=CC(C)(O)CCC=C(C)C (stereo not given)
inactive: Potency [1] | Potency [2] | Potency [3] | Potency [4]

Nc1ccn([C@@H]2O[C@H](CO)[C@@H](OP(=O)(O)O)[C@H]2O)c(=O)n1
inactive: Potency [1] | Potency [2] | Potency [3] | Potency [4]

C[C@@H](O)CCC[C@H](O)/C=C/[C@H]1[C@H](O)CC(=O)[C@@H]1C/C=C\CCCC(=O)O
inactive: activity change, negative = inhibition [1] -72.5% [at 5.82 µM] | activity change, negative = reduced viability [2] -134% [at 5.82 µM] | activity change, negative = lower viability [3] -144% [at 5.82 µM] | activity change, negative = inhibition [4] -73.7% [at 5.82 µM]

COc1ccc(-c2coc3cc(OC)ccc3c2=O)cc1
inactive: Potency [1] | Potency [2] | Potency [3] | Potency [4]

CC1CC2CCCC(O)=C2C(=O)O1 (stereo not given)
inactive: Potency [1] | Potency [2] | Potency [3] | Potency [4]

CC(CCC(=O)O)C1CCC2C3CC(O)C4CC(O)CC[C@]4(C)C3CCC12C (stereo not given in full)
inactive: Potency [1] | Potency [2] | Potency [3] | Potency [4]

COc1cc2c(cc1O)C(Cc1ccc(O)cc1)NCC2 (stereo not given)
inactive: Potency [1] | Potency [2] | Potency [3] | Potency [4]

CCCCCCOC(=O)c1ccccc1
inactive: Potency [1] | Potency [2] | Potency [3] | Potency [4]

COC1CC(C)C(OC)c2cc(O)cc(c2O)NC(=O)C(C)=CC=CC(C)C(OC(N)=O)C(C)=CC(C)C1OC (stereo not given)
inactive: Potency [1] | Potency [2] | Potency [3] | Potency [4]

CC(C)C(O)(C(=O)OC[C@@H]1CC[N+]2([O-])CCCC12)C(C)O (stereo not given in full)
inactive: Potency [1] | Potency [2] | Potency [3] | Potency [4]

CC/C=C\CCOC(=O)C(C)C
inactive: Potency [1] | Potency [2] | Potency [3] | Potency [4]

O=c1cc(-c2ccc(O)cc2)oc2c([C@@H]3O[C@H](CO)[C@@H](O)[C@H](O)[C@H]3O)c(O)c([C@@H]3O[C@H](CO)[C@@H](O)[C@H](O)[C@H]3O)c(O)c12
inactive: Potency [1] | Potency [2] | Potency [3] | Potency [4]

CC(C)(O[C@@H]1O[C@H](CO)[C@@H](O)[C@H](O)[C@H]1O)[C@@H]1CC=C(C(=O)O)CC1
inactive: Potency [1] | Potency [2] | Potency [3] | Potency [4]

CC(C)(O)C1CC[C@@]2(C)C3CCC4[C@@]5(C)CCCC(C)(C)C5C(O)C[C@]4(C)[C@]3(C)CC[C@@H]12 (stereo not given in full)
inactive: Potency [1] | Potency [2] | Potency [3] | Potency [4]

COc1cc(O)c2c(=O)c3c(OC)c(O)ccc3oc2c1
inactive: Potency [1] | Potency [2] | Potency [3] | Potency [4]

Cc1c(O)c2c(c(C(=O)/C=C/c3ccccc3)c1O)OC(C)(C)C=C2
inactive: Potency [1] | Potency [2] | Potency [3] | Potency [4]

c1ccc2cnccc2c1
inactive: Potency [1] | Potency [2] | Potency [3] | Potency [4]

CC(C)=C[C@H]1C[C@H](C)[C@H]2CC[C@H](C)c3c(O[C@@H]4OC[C@@H](O)[C@H](O)C4O)c(O)c(C)c1c32 (stereo not given in full)
inactive: Potency [1] | Potency [2] | Potency [3] | Potency [4]

CC1(C)C2CC[C@]3(C)C(CC=C4[C@@H]5C[C@@](C)(CO)[C@@H]6C[C@@]5(CC[C@]43C)C(=O)O6)[C@@]2(C)CC[C@@H]1O (stereo not given in full)
inactive: Potency [1] | Potency [2] | Potency [3] | Potency [4]

C=O
inactive: Potency [1] | Potency [2] | Potency [3] | Potency [4]

O[C@@H]1COC2[C@@H](O)CO[C@@H]21 (stereo not given in full)
inactive: Potency [1] | Potency [2] | Potency [3] | Potency [4]

COC(=O)C1(Cc2ccc(O)cc2)OC(=O)C(O)=C1c1ccc(O)cc1 (stereo not given)
inactive: Potency [1] | Potency [2] | Potency [3] | Potency [4]

CCCCC(C)/C=C(C)/C=C(\C)C(=O)NC1=CC(O)(/C=C/C=C/C=C/C(=O)NC2=C(O)CCC2=O)C2OC2C1=O (stereo not given)
inactive: Potency [1] | Potency [2] | Potency [3] | Potency [4]

Oc1cc(O)cc(-c2cc3ccc(O)cc3o2)c1
inactive: Potency [1] | Potency [2] | Potency [3] | Potency [4]

O=C1NC(=O)C(Cc2ccc(O)cc2)N1 (stereo not given)
inactive: Potency [1] | Potency [2] | Potency [3] | Potency [4]

CON(C)C(=O)N1N=C(c2cc(F)ccc2F)S[C@]1(CCCN)c1ccccc1
inactive: Potency [1] | Potency [2] | Potency [3] | Potency [4]

CN[C@H]1[C@@H](O[C@@H]2[C@H](O[C@@H]3[C@@H](O)[C@@H](O)[C@@H](N=C(N)N)[C@@H](O)[C@@H]3N=C(N)N)O[C@H](C)[C@@]2(O)C=O)O[C@@H](CO)[C@@H](O)[C@H]1O
inactive: Potency [1] | Potency [2] | Potency [3] | Potency [4]

CC(=O)OCC(=O)[C@@]1(O)CC[C@H]2[C@@H]3CCC4=CC(=O)C=C[C@]4(C)[C@@H]3[C@@H](O)C[C@@]21C
inactive: Potency [1] | Potency [2] | Potency [3] | Potency [4]

CCCCC/C=C\C/C=C\C/C=C\CCCCCCC(=O)O[C@H](COCCCCCCCCCCCCCCCC)COP(=O)([O-])OCC[N+](C)(C)C
inactive: activity change, negative = inhibition [1] -13.6% [at 5.82 µM] | activity change, negative = reduced viability [2] 4.54% [at 5.82 µM] | activity change, negative = lower viability [3] 13.1% [at 5.82 µM] | activity change, negative = inhibition [4] 9.5% [at 5.82 µM]

O=C(Nc1cc2cc[nH]c2cn1)c1ccccc1
inactive: Potency [1] | Potency [2] | Potency [3] | Potency [4]

CC1(C)CCC[C@]2(C)[C@H]3CCO[C@]3(C)CC[C@@H]12
inactive: Potency [1] | Potency [2] | Potency [3] | Potency [4]

COc1cc(CCc2ccccc2)c(C(=O)O)c(O)c1C/C=C(/C)CCC=C(C)C
inactive: Potency [1] | Potency [2] | Potency [3] | Potency [4]

COC1C(O)C(CO)OC1n1cnc2c(=O)[nH]c(N)nc21 (stereo not given)
inactive: Potency [1] | Potency [2] | Potency [3] | Potency [4]

COC1[C@@H](OC)C[C@H](C)[C@@H](OC)C2=CC(=O)C=C(NC(=O)/C(C)=C/C=C\[C@H](OC)[C@@H](OC(N)=O)/C(C)=C/[C@@H]1C)C2=O (stereo not given in full)
inactive: activity change, negative = inhibition [1] 1.65% [at 5.82 µM] | activity change, negative = reduced viability [2] 7.34% [at 5.82 µM] | activity change, negative = lower viability [3] 15.6% [at 5.82 µM] | activity change, negative = inhibition [4] 12.1% [at 5.82 µM]

CCCCCCCC(=O)C(C)C(=O)N(C)[C@H](Cc1ccc(OC)cc1)C(=O)N(C)[C@H](C(N)=O)C(C)C (stereo not given in full)
inactive: Potency [1] | Potency [2] | Potency [3] | Potency [4]

CC1(C)CC(=O)c2cc(O)ccc2O1
inactive: Potency [1] | Potency [2] | Potency [3] | Potency [4]

CCCCC#Cc1nc(NC)c2ncn([C@@H]3O[C@H](CO)[C@@H](O)[C@H]3O)c2n1
inactive: Potency [1] | Potency [2] | Potency [3] | Potency [4]

CC/C=C\CCCCCO
inactive: Potency [1] | Potency [2] | Potency [3] | Potency [4]

COc1cc2c(cc1O)CC[n+]1cc3c(OC)c(OC)ccc3cc1-2
inactive: Potency [1] | Potency [2] | Potency [3] | Potency [4]

CC1=CCC2C(C1)C2(C)C (stereo not given)
inactive: Potency [1] | Potency [2] | Potency [3] | Potency [4]

Nc1oc2ccccc2c1C(=O)Cc1ccccc1O[C@@H]1O[C@H](CO)[C@@H](O)[C@H](O)[C@H]1O
inactive: Potency [1] | Potency [2] | Potency [3] | Potency [4]

COC1=C(OC)[C@]23CCc4ccc(OC)c(OC)c4[C@]2(CCN3C)CC1=O
inactive: Potency [1] | Potency [2] | Potency [3] | Potency [4]

O=C(/C=C/c1ccccc1)OCCc1ccccc1
inactive: Potency [1] | Potency [2] | Potency [3] | Potency [4]

O=Cc1ccc(O)cc1O
inactive: Potency [1] | Potency [2] | Potency [3] | Potency [4]

Cc1nc(C(N)=O)nc2ccccc12
inactive: Potency [1] | Potency [2] | Potency [3] | Potency [4]

CC1CC(C)C(=O)C1=O (stereo not given)
inactive: Potency [1] | Potency [2] | Potency [3] | Potency [4]

CC(=Cc1ccccc1)C=C1SC(=S)N(CC(=O)O)C1=O
inactive: Potency [1] | Potency [2] | Potency [3] | Potency [4]

COc1cc(C(=O)OC2CC3CCC2(C)C3(C)C)ccc1OC(C)=O (stereo not given)
inactive: Potency [1] | Potency [2] | Potency [3] | Potency [4]

C/C=C(\C)C(=O)O[C@H]1CC(C)=C2C(=O)C=C(C)C2[C@@H]2OC(=O)[C@@](C)(OC(=O)C=C(C)C)C21 (stereo not given in full)
inactive: Potency [1] | Potency [2] | Potency [3] | Potency [4]

CC1(C)CC[C@]2(C(=O)O)[C@H](O)C[C@]3(C)C(=CCC4[C@@]5(C)C[C@H](O)[C@H](O)[C@@](C)(CO)C5CC[C@]43C)[C@@H]2C1 (stereo not given in full)
inactive: Potency [1] | Potency [2] | Potency [3] | Potency [4]

COc1ccc(C[C@@H]2c3cc(O)c(OC)cc3CCN2C)cc1O
inactive: Potency [1] | Potency [2] | Potency [3] | Potency [4]

O=Cc1ccnc2ccccc12
inactive: Potency [1] | Potency [2] | Potency [3] | Potency [4]

CSCCCN=C=S
inactive: Potency [1] | Potency [2] | Potency [3] | Potency [4]

C[C@H]([C@@H](N)C(=O)N[C@@H](C(=O)O)[C@@H]1O[C@H](n2ccc(=O)[nH]c2=O)[C@@H](O)[C@H]1O)[C@@H](O)c1ccc(O)cn1
inactive: Potency [1] | Potency [2] | Potency [3] | Potency [4]

COc1ccc2c(=O)cc(-c3ccccc3)n(C)c2c1
inactive: Potency [1] | Potency [2] | Potency [3] | Potency [4]

O=c1c(O)c(-c2cc(O)c(O)c(O)c2)oc2cc(O)ccc12
inactive: Potency [1] | Potency [2] | Potency [3] | Potency [4]
